Each structure is given as a SMILES string. Values joined by “and” are separate entries in the source; they are usually repeats but may differ in a detail not shown here. Equal entries are not always repeated. Records with an inconclusive call do not appear. Entries that show only a call come without a potency. Some structures have more than one record in an assay (separate samples or runs), and their calls can disagree. Active and inactive are the calls of the source. Calls follow the shape of the full dose curve.
Potency is read from the fitted curve at half-maximal effect.

The target of the experiment is Cytochrome P450 1A2 (Homo sapiens) (UniProt P05177). Nature of the experiment: p450-cyp1a2 (AID 410). The conditions noted are these: recombinant CYP1A2, luciferin-ME demethylation, luminescence; series mostly up to 57 µM. On the procedure: The P450 gene superfamily is involved in metabolism and the clearance of xenobiotics. This assay used human CYP1A2 to measure the demethylation of luciferin 6' methyl ether (Luciferin-ME; Promega-Glo) to luciferin. The luciferin is then measured by luminescence after the addition of a luciferase detection regeant. Luciferin-ME concentration in the assay was equal to its Km for CYP1A2.
Chain of Cytochrome P450 1A2 (Homo sapiens) (P05177 whole entry, looked up): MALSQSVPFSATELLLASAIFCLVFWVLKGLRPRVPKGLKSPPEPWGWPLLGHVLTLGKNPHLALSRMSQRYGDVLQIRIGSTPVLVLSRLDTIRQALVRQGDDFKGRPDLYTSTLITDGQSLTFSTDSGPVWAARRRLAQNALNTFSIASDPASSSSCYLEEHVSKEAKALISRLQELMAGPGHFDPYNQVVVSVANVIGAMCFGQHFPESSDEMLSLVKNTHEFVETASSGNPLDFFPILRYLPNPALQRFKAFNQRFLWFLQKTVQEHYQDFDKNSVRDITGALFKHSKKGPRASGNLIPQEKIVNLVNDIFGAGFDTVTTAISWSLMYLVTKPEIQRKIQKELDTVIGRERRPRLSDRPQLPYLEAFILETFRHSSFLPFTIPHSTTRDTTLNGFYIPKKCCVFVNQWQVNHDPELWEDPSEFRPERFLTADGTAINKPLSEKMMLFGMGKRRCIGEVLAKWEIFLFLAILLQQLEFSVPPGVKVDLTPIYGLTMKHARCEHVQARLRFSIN
NCGC Assay Protocol Summary:
Two uL of enzyme and substrate mix (final concentrations: 20nM CYP1A2, 100uM Luciferin-ME, 100mM KPO4) were dispensed into a white, solid bottom 1536-well microtiter plate. 23nL of compound was transferred by a pin tool. The plate was incubated at room temperature for 10 min. Two uL of an NADPH regeneration solution (Promega supplied reagent) was dispensed and the reaction was allowed to continue for 60 min at room temperature. Then the reaction was stopped by reconstituted detection reagent. After another 20 min of incubation the plate was read on the ViewLux (Perkin Elmer) at 60 sec exposure and 2x2 binning. This protocol was carried out with Promega-Glo reagents and further information can be found at http://www.promega.com/tbs/tb325/tb325.pdf. Data were normalized to the to AC100 inhibition (57 uM furafylline).
In the case of `O=c1ccc2[nH]cc(C3=CCNCC3)c2[nH]1`, the Potency result was “inactive”.

On to `O=P(O)(O)C(Cl)(Cl)P(=O)(O)O`, for which the Potency result is “inactive”.

Turning to `O=[N+]([O-])c1cc(O)c(O)c([N+](=O)[O-])c1`, the Potency result is “inactive”.

`COc1ccc2[nH]cc(CCN)c2c1`: the Potency is 1.58 µM (active).

On to `C[N+]1(C)CCN(c2ccccc2)CC1`, for which the Potency entry is “inactive”.

Take `CN1CCc2cccc(Cl)c2CC1`: the Potency result is “inactive”.

For `O=C(O)c1cc[c]([Hg][Cl])cc1`, the Potency was 3.16 µM (active).

Consider `NCCCP(=O)(O)O`, for which the Potency entry is “inactive”.

Take `CCC1(C)CC(=O)NC(=O)C1`: the Potency result was “inactive”.

Turning to `OCc1cnc[nH]1`, the Potency result is “inactive”.

Regarding `CC(C)(C)c1cc(C=C(C#N)C#N)cc(C(C)(C)C)c1O`, the Potency was 10 µM (active).

For `CCCn1c(=O)c2[nH]c(C3CCCC3)nc2n(CCCOC(=O)c2ccc(S(=O)(=O)F)cc2)c1=O`, the Potency entry is “inactive”.

In the case of `CN1CCc2cc(O)cc3c2[C@H]1Cc1ccc(O)c(O)c1-3`, the Potency was 12.6 µM (active).

As for `CCS(=O)(=O)Nc1cccc(C(=C2CCCCC2)c2cnc[nH]2)c1`, the Potency was 0.316 µM (active).

As for `Cc1c2ccncc2c(C)c2c1[nH]c1ccccc12`, the Potency was 79.4 nM (active) and 20 nM (active).

`c1ccc2c(c1)[I+]c1ccccc1-2`: the Potency is 126 nM (active) and 20 nM (active).

As for `CCCN(CCC)[C@@H]1CCc2cccc(O)c2C1`, the Potency result was “inactive and 31.6 µM (active)”.

As to `CCC(=O)O[C@@](Cc1ccccc1)(c1ccccc1)[C@@H](C)CN(C)C`, the Potency entry was “inactive”.

`O=C1C=CC(=O)C=C1`: the Potency entry was “inactive”.

As to `CN(N=O)c1ccc(O)c(O)c1`, the Potency entry was “inactive”.

`NCCc1ccc(S(=O)(=O)F)cc1`: the Potency was 15.8 µM (active).

For the compound `CCCN(CCC)C1Cc2cc(OC)c(OC)cc2C1`, the Potency entry is “inactive”.

On to `CP(=O)(O)C1=CCNCC1`, for which the Potency result was “inactive”.

On to `c1ccc2c(N3CCNCC3)cccc2c1`, for which the Potency is 10 µM (active).

With `CC(=O)NBr`, the Potency entry is “inactive”.

Take `CCCn1c(C)c(C(=O)c2ccc3ccccc3c2)c2ccccc21`: the Potency was 6.31 µM (active).

`CN1[C@@H]2CC[C@H]1CC(OC1c3ccccc3CCc3ccccc31)C2` (stereo not given in full): the Potency entry is “inactive”.

Consider `CCN(CCCl)Cc1ccccc1Br`, for which the Potency is 15.8 µM (active).

Regarding `c1ccc2cc(CC3=NCCN3)ccc2c1`, the Potency result is “inactive”.

With `C[N+]1(C)[C@@H]2CC[C@H]1CC(OC(=O)c1c[nH]c3ccccc13)C2` (stereo not given in full), the Potency result was “inactive”.

Consider `COc1ccc2[nH]c3c(c2c1)CCNC3`, for which the Potency was 3.16 µM (active).

Turning to `NCCc1c[nH]c2ccc(C(N)=O)cc12`, the Potency was 6.31 µM (active) and 1.26 µM (active).

As for `c1cc2c(c(NC3=NCCN3)c1)CCCC2`, the activity change, negative = inhibition is -17.1% [at 11.4 µM] (inactive).

With `C[C@@H]1O[C@H](C[N+](C)(C)C)CS1`, the Potency entry is “inactive”.

For the compound `NNC(=O)c1ccc(O)cc1`, the Potency entry is “inactive”.

For the compound `NC(=O)c1cc(N2CC2)c([N+](=O)[O-])cc1[N+](=O)[O-]`, the Potency result is “inactive”.

For the compound `CN1CCC(c2c[nH]c3ccc(O)cc23)CC1`, the Potency is 31.6 µM (active).

Turning to `N#CCCN`, the Potency result was “inactive”.

Regarding `C[N+](C)(C)CC#CCN1CCCC1=O`, the Potency result was “inactive”.

Turning to `CCCN1CCc2cc(O)cc3c2[C@H]1Cc1ccc(O)c(O)c1-3`, the Potency was 12.6 µM (active).

The values above are taken from PubChem BioAssay (NCATS).
